Source: PubChem BioAssay (ICCB-Longwood Screening Facility, Harvard Medical School)
ugtP null kill – growth inhibition of S. aureus ugtP deletion strain; AID 1259309; 0.54% of 330,000 active; growth inhibition, % (concentration not given with the values); S. aureus RN4220 ugtP deletion, OD600 growth, 16 h; in the data active = growth inhibition above about 68%;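 also: plate controls were untreated wells for no effect and antibiotic for full effect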
RN4220 kill – S. aureus RN4220 growth inhibition | OD600, 16 h | inhibition, % (no concentration beside the values) | 0.33% of 330,000 active | AID 1259311; in the data active = inhibition above about 85%;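 also: plate controls were untreated cells for no effect and reference antibiotic for full effect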
Mtb hypoxia rep – inhibitors of hypoxia-regulated fluorescent reporter in Mycobacterium tuberculosis. M. tuberculosis hypoxia-regulated fluorescent reporter, fluorescence. fluorescence inhibition, % (test concentration not listed). 0.1% of 300,000 active. AID 1159583; in the data active = fluorescence inhibition mostly above about 23%, no sharp cut-off; inactive = mostly below about 17%
The depositor's hits bear a star; · = not tested or not shown. An excerpt weighted towards active compounds, which were near 0.68% of everything screened.

SMILES	ugtP null kill	RN4220 kill	Mtb hypoxia rep
CC(C)COc1ccc(C/C(N)=N/n2cnnc2)cc1	-4.2	-3.4	-8.1
O=C(NC(Cc1ccccc1)C(=O)CCl)OCc1ccccc1 (stereo not given)	99.8*	100.5*	-7.0
Cc1oc2cc(Br)c(O)c(Br)c2c1-c1ccccc1	87.3*	-3.6	18.1
CC(=O)N1c2ccc(C)cc2Sc2c1ccc1ccccc21	70.1	4.1	18.6
COC(=O)C=Cc1cc(F)ccc1S(=O)(=O)NC(C)(C)C	-12.3	4.0	4.7
C#CCOCCOCCOCCNc1nc(N2CCN(C(=O)C(CCCCN)n3cc(CN)nn3)CC2)nc(N2CCN(C(=O)C(CCCCN)n3cc(CN)nn3)CC2)n1 (stereo not given)	-0.2	8.8	3.0
CC(=NNC(=O)c1ccc(Cl)c(S(=O)(=O)Nc2ccccc2Cl)c1)c1ccncc1	-11.7	1.9	4.0
Nc1cc(Cl)ccc1Oc1ccc2ccccc2c1	94.9*	-4.0	2.1
CCn1cc(C(=O)O)c(=O)c2cc(F)c(N3CCN(C(=S)NC(=O)c4ccccc4Cl)CC3)cc21	99.6*	99.6*	8.4
Cc1ccc2c(c1)Oc1ccc([N+](=O)[O-])cc1C(=O)N2	-3.3	1.7	4.0
CC=C(C)C(=O)OC1c2cc3c(c(OC)c2-c2c(cc(OC)c(OC)c2OC)C(OC(C)=O)C(C)C1C)OCO3 (stereo not given)	18.3	17.1	5.9
CCN1C(=C(C#N)C#N)C=Cc2cc(C)ccc21	7.5	7.7	-6.5
C=C1c2cccc(O)c2C(=O)C2C(=O)[C@]3(O)C(=O)C(C(N)=O)C(=O)C(N(C)C)C3C(O)C12 (stereo not given in full)	88.5	100.2*	·
O=C(Nc1ccc(Cl)c(Cl)c1)Nc1ccon1	-34.2	15.4	0.9
CCOC(=O)CN1C(=O)NC(c2ccccc2)C(C(=O)OC)C1C (stereo not given)	-6.9	4.5	7.6
CCn1cc(C(=O)O)c(=O)c2cc(F)c(N3CCN(C(=S)Nc4ccc(OC)cc4)CC3)cc21	79.0	80.4	13.1
O=c1c(Cl)nc2cc(Cl)ccc2n1CCNc1ncc(C(F)(F)F)cc1Cl	95.8*	33.1	·
COC(=O)c1ccc(C23CC4(C2)C(CN(Cc2ccc(C(F)(F)F)cc2)C4c2ccccc2)C3c2ccc(Cl)nc2)cc1 (stereo not given)	-0.1	-7.0	-3.6
CC=Cc1ccc(OCCCNCC(C)O)c(OC)c1 (stereo not given)	7.6	2.2	8.8
CCOC(=O)C(C#N)=c1sc(=C2C=Cc3ccccc3N2CC)c(=O)n1CC	4.7	-1.4	·
Cc1ccc2nc(N3CCOCC3)c(C=O)cc2c1	-6.6	4.8	1.1
C[n+]1ccccc1/C=C1\Sc2ccccc2N1CCO	2.7	0.2	3.8
CCn1cc(C(=O)O)c(=O)c2cc(F)c(N3CCN(C(=S)NC(=O)c4ccccc4C)CC3)cc21	99.7*	99.9*	20.9
Cc1ccc(S(=O)(=O)N2CCOCC2)cc1NC(=O)C(c1ccc(Cl)cc1)C(C)C (stereo not given)	90.8*	89.3*	3.4
Clc1ccc2[nH]c3c(c2c1)CCc1cn[nH]c1-3	78.8	98.3*	-8.0
SMILES	ugtP null kill	RN4220 kill	Mtb hypoxia rep
Cc1ccc(NS(=O)(=O)c2ccc3c(c2)NC(=O)CCS3)c(Br)c1	96.0*	98.2*	11.1
Cc1cc(=O)[nH]c2cc(O)ccc12	2.5	1.6	13.3
CC(C)=CCCC1(C)C=Cc2c(c(C)cc3c2[nH]c2cc(O)ccc23)O1 (stereo not given)	100.6*	89.9	·
COc1c(O)ccc(C=C(C#N)c2nc3ccccc3[nH]2)c1[N+](=O)[O-]	1.0	15.7	-3.8
CCN1C(=O)C2C(c3ccc(C)cc3)N3C(=O)N(c4cccc(Br)c4)C(=O)[C@@]3(CC(C)C)C2C1=O (stereo not given in full)	-1.8	1.4	-2.1
C=C1C(=O)OC2C1CCC(C)=CCC[C@@]1(C)OC21 (stereo not given in full)	3.4	5.4	20.0
O=C(Nc1ccc(Cl)c(Cl)c1)Nc1ccccc1O	36.4	23.0	4.8
O=C1C=C(NC(=O)Nc2ccc(Cl)c(Cl)c2)CCC1	100.0*	100.2*	6.4
O=C(CSc1nnc(-c2ccc3c(c2)OCO3)o1)Nc1ncc(C(F)(F)F)cc1Cl	96.6*	75.4	2.5
Nc1nonc1-n1nnc(C(=O)NN=Cc2ccc(Cl)cc2)c1-c1ccc2c(c1)OCO2	6.9	-2.5	1.5
Cc1ccc2sc(-c3ccc(NC(=O)C=CC(=O)O)cc3)nc2c1	-3.2	8.8	13.5
CC(=NO)C(C)(C)Nc1ccccc1F	-3.0	4.5	-5.2
COc1ccccc1/C=C1\SC(=S)N(NS(=O)(=O)c2ccc(C)cc2)C1=O	81.5	95.5*	-19.2
N#CC(=NNc1ccc(OC(F)(F)F)cc1)C(N)=S	87.5*	82.4	·
CN(C)N=Cc1cc(Cl)cc([N+](=O)[O-])c1O	-0.2	5.1	8.9
CC(C)CC(CSc1ccccc1)N1CCN(CCc2ccccc2)CCC1=O (stereo not given)	4.0	3.3	5.8
O=C1c2ccccc2C(=O)c2cc(S(=O)(=O)Nc3ccccc3)ccc21	89.2*	95.8*	7.3
CCOc1ccccc1C=C1SC(=S)NC1=O	96.6*	95.2*	8.3
O=[N+]([O-])c1ccc2c(c1)CNc1ccccc1O2	1.7	5.7	15.4
CCOc1ccc(NS(=O)(=O)c2ccc(C(=O)N(C)CC(=O)Nc3ccc(OC)cc3)cc2)cc1	5.5	3.6	3.6
Cc1cc(N2CCCCC2)nc(-c2ccc(Br)cc2)n1	86.5*	-2.0	17.4
CCN(CC)C(=O)CSC(Nc1ccc(F)cc1)=C(C#N)C#N	4.3	6.3	-0.8
c1ccc(-c2cc3ccccc3nc2N2CCCC2)cc1	84.7*	-0.3	·
FC(F)(F)c1ccc2c(c1)N(CCCN1CCN(CCCl)CC1)c1ccccc1S2	100.7*	100.4*	·
Cc1cc2n(n1)C(c1cn(-c3ccccc3)nc1C)Nc1ccccc1-2 (stereo not given)	-12.7	-7.5	-5.4
SMILES	ugtP null kill	RN4220 kill	Mtb hypoxia rep
O=C1CN(C(=O)COC(=O)c2c(F)cccc2Cl)c2ccccc2N1	2.2	5.7	30.3*
CC(C)(C)OC(=O)NCCCCC(NC(=O)c1nc[nH]c1C(=O)N1CCc2ccccc2C1)C(=O)OC(C)(C)C (stereo not given)	-9.3	2.4	8.8
O=C(OC1C(Cc2ccccc2)NS(=O)(=O)C2CC3C=C[C@]12O3)c1ccc([N+](=O)[O-])cc1 (stereo not given in full)	2.1	7.0	-1.1
Cc1ccn2c(Nc3ccc4c(c3)OCO4)c(-c3ccccn3)nc2c1	23.0	48.1	5.9
CCc1ccccc1C1=CC(=O)CC(c2ccc(OC)cc2)C1 (stereo not given)	12.7	4.4	18.6
CCOc1ccccc1NC(=O)C(=O)NN=Cc1ccc([N+](=O)[O-])cc1	-3.1	-2.5	-6.3
CC[n+]1ccc(C=C2Sc3ccccc3N2CCCS(=O)(=O)[O-])c2ccccc21	-1.3	5.3	14.8
Cc1ccc(Cl)cc1NC(=O)C1CCCN1S(=O)(=O)c1ccc(-c2ccc(=O)[nH]n2)s1 (stereo not given)	96.6*	96.5*	-9.4
CC(C)CC(=O)NNC(=S)Nc1ccc(S(N)(=O)=O)cc1	10.4	6.9	13.4
CN(N=Cc1cc(Cl)cc(Cl)c1O)C(=S)NC(C)(C)C	99.7*	100.5*	13.4
Nc1ccc(N=Nc2ccccc2)c2ccccc12	7.2	3.4	3.8
